{"source": "PubChem BioAssay AID463173", "about": "(ICCB-Longwood Screening Facility, Harvard Medical School, 2010)", "note": "Out of some 52,000 compounds screened, about 1,700 (3.3%) were called active. This is one part of a sample in which actives are shown more often than they occur. Unmarked numbers belong to inactive results. Rule as the data show it: active = survival mostly below about 52% (no sharp cut-off); inactive = mostly above about 56%."}
{"tested_on": "Wild type", "experiment": "growth inhibition of S. aureus wild type versus tarO mutant, primary screen, teichoic acid synthesis inhibitors, RN4220, OD600 (AID 463173)", "conditions": "S. aureus RN4220 wild type/DeltatarO growth, OD600, 18 h, active compounds read low, screened at 18.75 µg/mL (by protocol)"}
{"smiles": "CC(=O)Nc1c(C)nn(-c2ccccc2)c1N1CCC(C(=O)Nc2cc(F)ccc2F)CC1", "survival": "63%"}
{"smiles": "CCN(CC)c1ccc(CN(C(=O)c2cc(=O)c3ccccc3o2)C2CCS(=O)(=O)C2)cc1", "note": "(centres undefined)", "survival": "76%"}
{"smiles": "CCc1ccc(Cn2c(CNS(=O)(=O)c3ccc([N+](=O)[O-])cc3)nc3cccnc32)cc1", "survival": "0% (active)"}
{"smiles": "O=S(=O)(c1ccccc1)c1nc(-c2ccc(F)cc2)oc1N1CCOCC1", "survival": "73%"}
{"smiles": "O=C(CSc1nc(-c2cccs2)nc2cc(=O)[nH]n12)Nc1cccc(C(F)(F)F)c1", "survival": "128%"}
{"smiles": "COc1ccc(NC(=O)c2ccc(NC(=O)CCS(=O)(=O)c3cccs3)cc2)cc1Cl", "survival": "81%"}
{"smiles": "NS(=O)(=O)c1ccc(CCNC(=O)CCn2c(=O)c3cccn3c3cccnc32)cc1", "survival": "92%"}
{"smiles": "CC(C)N(Cc1nc(-c2ccc(Cl)cc2)no1)C(=O)c1ccc(C(C)(C)C)cc1", "survival": "0% (active)"}
{"smiles": "CCCCN(C)C(=O)Cn1c(SCC(=O)Nc2ccc(C)c(C)c2)nc2ccccc21", "survival": "14% (active)"}
{"smiles": "CCOc1ccc(-c2nc(-c3ccccc3)c(-c3ccccc3)[nH]2)cc1OCC", "survival": "163%"}
{"smiles": "Cc1ccccc1Nc1c(-c2cccc(Cl)c2)nc2ncccn12", "survival": "83%"}
{"smiles": "COc1ccc(Nc2ncnc3c2cnn3-c2ccc(C)cc2)cc1Cl", "survival": "133%"}
{"smiles": "O=C(Nc1ccc(N2C(=O)C=CC2=O)cc1Cl)c1ccco1", "survival": "105%"}
{"smiles": "CCOC(=O)c1c(S(=O)(=O)NCC(=O)Nc2cc(C)ccc2C)c(C)n(C)c1C", "survival": "66%"}
{"smiles": "Cc1ccc(NC(=O)C2CCN(C(=O)c3cnn(-c4ccccc4)c3-n3cccc3)CC2)cc1C", "survival": "84%"}
{"smiles": "CN1CCN(C(CNC(=O)C(=O)Nc2ccc(F)cc2)c2cccnc2)CC1", "note": "(centres undefined)", "survival": "96%"}
{"smiles": "Cc1ccccc1NC(=O)c1c(NC(=O)c2ccncc2)sc2c1CCC(C(C)(C)C)C2", "note": "(centres undefined)", "survival": "91%"}
{"smiles": "CCOc1ccc(CNC(=O)c2cc3c(s2)-c2ccccc2OC3)cc1", "survival": "91%"}
{"smiles": "CN(C)c1ccc(CNC(=O)C2COc3ccccc3C2)cc1", "note": "(centres undefined)", "survival": "0% (active)"}
{"smiles": "Cc1cc(C)cc(NC(=O)N2CCC(CN3CCc4ccccc4C3)CC2)c1", "survival": "81%"}
{"smiles": "COc1ccc(-c2cc(C(=O)Nc3cccnc3Cl)no2)cc1OC", "survival": "140%"}
{"smiles": "O=C(CS(=O)(=O)c1cccc2nsnc12)N1CCN(c2ccccc2F)CC1", "survival": "94%"}
{"smiles": "Cc1cccc(C(=O)n2nc(C)c(S(=O)(=O)N3CCOCC3)c2C)c1", "survival": "89%"}
{"smiles": "Cc1c(C(=O)N2CCC(C)CC2)c(S(=O)(=O)NCc2ccc(Cl)cc2)c(C)n1C", "survival": "133%"}
{"smiles": "CCOc1ccc(Nc2cc(C(=O)NCc3ccccc3Cl)c3ccccc3n2)cc1", "survival": "92%"}
{"smiles": "CC(=O)Nc1ccc(C2Nc3c(C)cc(C)cc3-c3cc(C)nn32)cc1", "note": "(centres undefined)", "survival": "141%"}
{"smiles": "CCOC(=O)c1ccc(CN(Cc2ccccc2)S(=O)(=O)c2ccc(Cl)cc2)cc1", "survival": "0% (active)"}
{"smiles": "Cc1cc(C)cc(NS(=O)(=O)c2ccc3[nH]cc(C(=O)N(C)Cc4ccccc4)c(=O)c3c2)c1", "survival": "111%"}
{"smiles": "Cc1ccc2nc(Cl)c3cc(C(=O)NCCCN(C)Cc4ccccc4)sc3c2c1", "survival": "-3% (active)"}
{"smiles": "CCCN1C2CCCC1CC(NC(=O)c1ccc(F)cc1)C2", "note": "(centres undefined)", "survival": "108%"}
{"smiles": "CCc1nc2ccc(C(=O)N3CCN(c4ccccc4F)CC3)cc2nc1CC", "survival": "68%"}
{"smiles": "CC(C)(C)C(=O)N1CCCC(c2nc3c(nnn3Cc3ccc(C(C)(C)C)cc3)c(=O)[nH]2)C1", "note": "(centres undefined)", "survival": "50% (active)"}
{"smiles": "CCOC(=O)c1c(NC(=O)COc2ccc(F)cc2)sc2c1CCC(C)C2", "note": "(centres undefined)", "survival": "69%"}
{"smiles": "CCCCc1ccc(NC(=O)CSc2nc3ccccc3nc2N2CCCCC2)cc1", "survival": "41%"}
{"smiles": "O=C(NC1CCCC1)c1ccc2c(=O)n(Cc3ccccc3)c(SCc3ccccc3F)nc2c1", "survival": "-3% (active)"}
{"smiles": "CCS(=O)(=O)N1CC(=O)N(c2cc(C)ccc2C)C(C)(C(=O)NC2CCCCC2)C1", "note": "(centres undefined)", "survival": "59%"}
{"smiles": "COc1ccccc1CNc1nccn(-c2ccc(F)cc2)c1=O", "survival": "76%"}
{"smiles": "CC(C)OC(=O)CSc1nnc(CNc2ccc(F)cc2)n1C1CCCCC1", "survival": "108%"}
{"smiles": "Cc1ccc(NC(=O)CCC(=O)N2Cc3ccccc3Oc3ncccc32)cc1F", "survival": "82%"}
{"smiles": "CC1=C(c2ccc(C)cc2)S(=O)(=O)N(Cc2ccc(C(=O)Nc3ccccc3C)cc2)C1=O", "survival": "78%"}
{"smiles": "COc1ccc(-c2oc3ncn4nc(-c5cccc(C)c5)nc4c3c2-c2ccc(OC)cc2)cc1", "survival": "68%"}
{"smiles": "COc1cc2ncc(C(=O)c3ccc(C)cc3)c(N3CCCCC3)c2cc1OC", "survival": "2% (active)"}
{"smiles": "CC(=O)N1CCc2c(sc3c2c(=O)n(Cc2ccccc2)c(=O)n3Cc2ccccc2Cl)C1", "survival": "98%"}
{"smiles": "Cc1ccc2nc(-c3ccc(C)o3)c(Nc3ccc4c(c3)OCCO4)n2c1", "survival": "19% (active)"}
{"smiles": "CCN(C(=O)/C=C/c1cc(OC)c(OC)c(OC)c1)C1CCCCC1", "survival": "107%"}
{"smiles": "CC(CCc1ccccc1)NC(=O)CSc1n[nH]c(-c2ccccc2)n1", "note": "(centres undefined)", "survival": "71%"}
{"smiles": "Cc1cccc(S(=O)(=O)c2cn(Cc3ccc(F)cc3)c3cc(N4CCCCC4)c(F)cc3c2=O)c1", "survival": "-4% (active)"}
{"smiles": "CCOc1cc(-c2nc(-c3ccc(-c4ccccc4)nc3OCC)no2)cc(OCC)c1OCC", "survival": "60%"}
{"smiles": "CCC(C)NC(=O)CCC(=O)N1Cc2ccccc2Oc2ncccc21", "note": "(centres undefined)", "survival": "121%"}
{"smiles": "CCN(CC)CCNC(=O)Cn1ncc2c([nH]c3ccccc32)c1=O", "survival": "72%"}
{"smiles": "O=C(CSc1nnc(-c2ccc(S(=O)(=O)N3CCCC3)cc2)n1CC1CCCO1)NC1CC1", "note": "(centres undefined)", "survival": "108%"}
{"smiles": "COc1ccc(CNc2nc(-c3ccco3)nn2C(=O)c2ccccc2Cl)cc1", "survival": "95%"}
{"smiles": "CCc1ccc2nc(N(Cc3cccnc3)C(=O)c3cccs3)sc2c1", "survival": "127%"}
{"smiles": "Cc1ccccc1Nc1c(-c2ccncc2)nc2ccc(Cl)cn12", "survival": "128%"}
{"smiles": "CC(C)CCNC(=O)c1ccc2c(c1)N(C)C(=O)c1ccccc1S2", "survival": "-6% (active)"}
{"smiles": "Cc1cc(OC(C)C(=O)Nc2cccc(-c3nc4ccccc4o3)c2)cc(C)c1Cl", "note": "(centres undefined)", "survival": "55%"}
{"smiles": "COc1ccc(N2CCN(CCCNC(=O)Cn3c(-c4cccs4)cc4ccccc43)CC2)cc1", "survival": "86%"}
{"smiles": "Cc1c(C(=O)Nc2ccc(F)c(F)c2)oc2ccc(S(=O)(=O)N(C)C3CCCCC3)cc12", "survival": "74%"}
{"smiles": "Cc1cc(C)c(NC(=O)CSc2nc3ccccc3nc2N2CCCCC2)c(C)c1", "survival": "38%"}
